The values that follow come from PubChem BioAssay (EPA / NIEHS).

Read-out in test [1]: Interleukin-8 (IL8), CXCL8 (gene 3576)
The test is described as follows: BSK_3C_IL8: BioMAP Diversity Plus: 3C Assay for Interleukin-8 (IL8) Biomarker Activity (AID 2283020). As to conditions: primary human endothelial cells (HUVEC); actives raise or lower the signal. The method in brief: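 Primary human umbilical vein endothelial cells were dosed for 24 h. IL-8 was quantified by ELISA and fitted bidirectionally against DMSO. Cytotoxicity was assessed in parallel cultures by SRB staining at 560 nm.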

Read-out in test [2]: Monokine induced gamma interferon (MIG), CXCL9 (gene 4283)
The test is described as follows: BSK_3C_MIG: BioMAP Diversity Plus: 3C Assay for Monokine induced gamma interferon (MIG) Biomarker Activity (AID 2283021). The note with it: primary human endothelial cells (HUVEC); actives raise or lower the signal. The method in brief: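 HUVEC primary endothelial cultures dosed with chemical; MIG quantified by ELISA at 24 h. Data fitted bidirectionally against DMSO control, with parallel SRB total-protein staining for cytotoxicity.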

Test [3] in a line: BSK_3C_SRB: Viability Assessment in the BioMAP Diversity Plus: 3C Assay (AID 2283023).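 Further: fitted both ways against DMSO so a hit may be signal rise or drop.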 The note with it: primary human endothelial cells (HUVEC). The method in brief: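 Cytotoxicity readout in parallel HUVEC 3C cultures: after 24 h compound exposure, cells fixed with 10% TCA, stained with 0.1% SRB and read at 560 nm. Gain or loss relative to DMSO fitted.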
Read-out in test [4]: Matrix Metallopeptidase 1 (MMP1), MMP1 (gene 4312)
The test can be described thus: BSK_BE3C_MMP1: BioMAP Diversity Plus: BE3C Assay for Matrix Metallopeptidase 1 (MMP1) Biomarker Activity (AID 2283024). As to conditions: primary human bronchial epithelial cells; actives raise or lower the signal. The method in brief: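 Human primary bronchial epithelial cells (BE3C system) dosed for 24 h; MMP-1 quantified by ELISA. Bidirectional fit against DMSO; cytotoxicity tracked in parallel cultures by SRB total-protein staining.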

Read-out in test [5]: Pselectin, SELP (gene 6403)
The test can be described thus: BSK_4H_Pselectin: BioMAP Diversity Plus: 4H Assay for Pselectin Biomarker Activity (AID 2283026). As to conditions: primary human endothelial cells (HUVEC); actives raise or lower the signal. The method in brief:
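Primary human umbilical vein endothelial cells were treated 24 h, and cell-surface P-selectin was then quantified by ELISA. Bidirectional fit versus DMSO; cytotoxicity checked in parallel cultures by SRB total-protein staining.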

Test [6] is described as follows: BSK_4H_SRB: Viability Assessment in the BioMAP Diversity Plus: 4H Assay (AID 2283027).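 Further: cells exposed to compound for 24 h before staining.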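 On AC50: curves fitted both ways versus DMSO so AC50 may be loss or gain.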 The note with it: primary human endothelial cells (HUVEC). The method in brief: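 Absorbance at 560 nm of SRB-stained total protein served as the viability read-out in confluent primary human umbilical vein endothelium 24 h after chemical treatment. Curves were fitted bidirectionally against DMSO as negative control.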

Test [7] in a line: BSK_BE3C_SRB: Viability Assessment in the BioMAP Diversity Plus: BE3C Assay (AID 2283028).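 On AC50: fitted both ways so AC50 may mark signal gain or loss versus DMSO.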 As to conditions: primary human bronchial epithelial cells. The method, boiled down: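 Cytotoxicity read-out: SRB (0.1%) staining of TCA-fixed (10%) human lung bronchial epithelial cells, absorbance 560 nm, 24 h post-dosing. Curves fitted both directions relative to DMSO.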
Read-out in test [8]: Thrombomodulin, THBD (gene 7056)
The test is described as follows: BSK_3C_Thrombomodulin: BioMAP Diversity Plus: 3C Assay for Thrombomodulin Biomarker Activity (AID 2283029). As to conditions: primary human endothelial cells (HUVEC); actives raise or lower the signal. The method, boiled down: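 Human umbilical vein endothelial cells were exposed to chemicals for 24 h; cell-surface thrombomodulin quantified by ELISA, with bidirectional fitting against DMSO baseline.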

Read-out in test [9]: Urokinase-type plasminogen activator receptor (uPAR), PLAUR (gene 5329)
The test can be described thus: BSK_4H_uPAR: BioMAP Diversity Plus: 4H Assay for Urokinase-type plasminogen activator receptor (uPAR) Biomarker Activity (AID 2283030). As to conditions: primary human endothelial cells (HUVEC); actives raise or lower the signal. The method in brief:
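uPAR level read by ELISA on HUVEC cultures (BioMAP 4H) 24 h post-dosing, analyzed for gain or loss relative to DMSO. Parallel SRB staining assessed overt cytotoxicity.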

Read-out in test [10]: Vascular endothelial growth factor receptor 2 (Homo sapiens) (UniProt P35968)
The test can be described thus: BSK_4H_VEGFRII: BioMAP Diversity Plus: 4H Assay for Vascular endothelial growth factor receptor 2 (VEGFR2) Biomarker Activity (AID 2283031). The note with it: primary human endothelial cells (HUVEC); actives raise or lower the signal. The method, boiled down: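 Measured by ELISA after 24 h of compound treatment: VEGFR2 on primary human umbilical vein endothelial cells, fitted in both directions relative to DMSO. Parallel cultures received SRB staining (560 nm) for overt cytotoxicity.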

Read-out in test [11]: Human Leukocyte Antigen - DR isotype (HLADR), HLA-DRA (gene 3122)
The test can be described thus: BSK_BE3C_HLADR: BioMAP Diversity Plus: BE3C Assay for Human Leukocyte Antigen - DR isotype (HLADR) Biomarker Activity (AID 2283032). The note with it: primary human bronchial epithelial cells; actives raise or lower the signal. The method in brief: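 Human primary bronchial epithelial cells (BE3C system) exposed to compound for 24 hours; cell-surface HLA-DR measured by ELISA, fitted bidirectionally relative to DMSO. Total protein by SRB in parallel cultures tracked cytotoxicity.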

Read-out in test [12]: Vascular cell adhesion molecule 1 (VCAM1), VCAM1 (gene 7412)
The test can be described thus: BSK_4H_VCAM1: BioMAP Diversity Plus: 4H Assay for Vascular cell adhesion molecule 1 (VCAM1) Biomarker Activity (AID 2283033). As to conditions: primary human endothelial cells (HUVEC); actives raise or lower the signal. The method in brief:
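Primary human umbilical vein endothelial cells, 4H stimulation system, treated for 24 h; cell-surface VCAM-1 quantified by ELISA. Bidirectional fitting against DMSO; cytotoxicity tracked by SRB total-protein staining in parallel cultures.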

Read-out in test [13]: Interferon-gamma inducible Protein 10 (IP10), CXCL10 (gene 3627)
The test can be described thus: BSK_BE3C_IP10: BioMAP Diversity Plus: BE3C Assay for Interferon-gamma inducible Protein 10 (IP10) Biomarker Activity (AID 2283034). The note with it: primary human bronchial epithelial cells; actives raise or lower the signal. The method, boiled down:
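Primary human bronchial epithelial cells, with IP-10 measured by ELISA 24 hours after chemical dosing. Bidirectional fit against DMSO; cytotoxicity checked by SRB total protein staining in parallel cultures.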

Read-out in test [14]: Monokine induced gamma interferon (MIG), CXCL9 (gene 4283)
The test can be described thus: BSK_BE3C_MIG: BioMAP Diversity Plus: BE3C Assay for Monokine induced gamma interferon (MIG) Biomarker Activity (AID 2283035).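 On outcome: MIG protein measured by ELISA in BE3C cultures after 24 h of dosing.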 As to conditions: primary human bronchial epithelial cells; actives raise or lower the signal. The method in brief:
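MIG level was determined by ELISA after 24 h chemical treatment of primary human bronchial epithelial cells. Values were fitted bidirectionally with DMSO as the negative control and activity baseline.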

Read-out in test [15]: Plasminogen activator inhibitor-1 (PAI1), SERPINE1 (gene 5054)
The test can be described thus: BSK_BE3C_PAI1: BioMAP Diversity Plus: BE3C Assay for Plasminogen activator inhibitor-1 (PAI1) Biomarker Activity (AID 2283037). The note with it: primary human bronchial epithelial cells; actives raise or lower the signal. The method in brief: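 Primary human bronchial epithelial cells (BE3C system) exposed 24 h; PAI-1 quantified by ELISA. Parallel sulforhodamine B staining of total protein flags cytotoxicity. Bidirectional fit versus DMSO.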

Read-out in test [16]: urokinase plasminogen activator (uPA), PLAU (gene 5328)
The test is described as follows: BSK_BE3C_uPA: BioMAP Diversity Plus: BE3C Assay for urokinase plasminogen activator (uPA) Biomarker Activity (AID 2283038).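 On outcome: uPA protein level quantified by ELISA in cell cultures; uPA read one day after compound addition.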 The note with it: primary human bronchial epithelial cells; actives raise or lower the signal. The method, boiled down: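 ELISA for uPA on human primary bronchial epithelial cultures 24 h post-treatment, gain or loss against DMSO. Parallel SRB staining (0.1% after 10% TCA fixation, 560 nm) assessed overt cytotoxicity.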

Read-out in test [17]: Urokinase-type plasminogen activator receptor (uPAR), PLAUR (gene 5329)
The test is described as follows: BSK_BE3C_uPAR: BioMAP Diversity Plus: BE3C Assay for Urokinase-type plasminogen activator receptor (uPAR) Biomarker Activity (AID 2283039).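 On outcome: uPAR protein level measured by ELISA on the cells; cells exposed to compound for one day before measurement.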 The note with it: primary human bronchial epithelial cells; actives raise or lower the signal. The method, boiled down:
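Primary human bronchial epithelial cells dosed for 24 h; uPAR quantified by ELISA with bidirectional fitting against DMSO. Overt cytotoxicity assessed in parallel cultures by SRB total-protein staining (0.1% SRB, 560 nm).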

In test [18] the target is human Vitamin D Receptor (VDR), VDR (gene 7421) (UniProt P11473). The test is described as follows: ATG_VDR_TRANS: Attagene TRANS-FACTORIAL HepG2 Assay for human Vitamin D Receptor (VDR) (AID 2283022; active means hit-call score of the fitted dose curve at least 0.9, where 1 is the maximum). The method, boiled down: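 Transactivation by an exogenous VDR-Gal4 chimera in transiently transfected HepG2 cells was measured as reporter transcript level 24 hours after chemical treatment. RT-PCR products were analysed by capillary electrophoresis and fitted in the positive direction relative to DMSO.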
Chain of human Vitamin D Receptor (VDR), VDR (gene 7421) (P11473 whole entry, looked up, the tested form may be a part): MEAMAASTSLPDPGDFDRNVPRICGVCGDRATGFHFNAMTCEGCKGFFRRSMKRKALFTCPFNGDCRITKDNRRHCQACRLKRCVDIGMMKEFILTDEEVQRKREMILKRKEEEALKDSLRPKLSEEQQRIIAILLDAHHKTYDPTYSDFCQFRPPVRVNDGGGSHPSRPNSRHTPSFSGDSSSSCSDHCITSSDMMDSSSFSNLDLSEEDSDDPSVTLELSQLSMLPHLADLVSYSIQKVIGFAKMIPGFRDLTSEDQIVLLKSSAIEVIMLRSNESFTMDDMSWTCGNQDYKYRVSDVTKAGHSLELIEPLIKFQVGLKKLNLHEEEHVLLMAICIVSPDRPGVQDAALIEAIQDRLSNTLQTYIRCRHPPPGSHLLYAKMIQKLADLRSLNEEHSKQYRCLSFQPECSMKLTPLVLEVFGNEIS

“And” between values parts separate entries of the source, which are not always exact repeats. Equal entries are not always repeated. Inconclusive results are not listed. The source made the active and inactive calls. How the source made its calls, unless noted: active means hit-call score of the fitted dose curve at least 0.9, where 1 is the maximum; inactive means score below 0.9.

Take `O=C(O)C(F)(F)C(F)(F)C(F)(F)C(F)(F)C(F)(F)C(F)(F)C(F)(F)C(F)(F)C(F)(F)C(F)F`: the result in test [1], in [2], in test [4], in test [5], in [9] and in [10] was inactive. Moreover, the AC50 is 47.3 µM (active) and 49.5 µM (active) in [3]; 48.6 µM (active) and 45.8 µM (active) in test [6]; 21 µM (active) and 20.7 µM (active) in test [7]; 49.3 µM (active) and 46.1 µM (active) in test [8]; 10.5 µM (active) in test [11]; 47.8 µM (active) and 55.4 µM (active) in test [12]. For the same compound, the AC50 in test [13] is 8.14 µM (active) and 8.37 µM (active); in test [14], 15 µM (active) and 14.9 µM (active); in test [15], 14 µM (active) and 12.1 µM (active); in test [16], 16.5 µM (active) and 10.6 µM (active); in test [17], 15.7 µM (active) and 16.7 µM (active).
`C=CC(F)(F)C(F)(F)C(F)(F)C(F)(F)C(F)(F)C(F)(F)C(F)(F)C(F)(F)F`: the outcome in [1], in [2], in test [3], in test [4], in test [5] and in test [6] was inactive. Besides, the result in test [7], in test [9], in test [10], in [11], in [12] and in test [13] was inactive. The result in test [14], in [15] and in test [17] was inactive.
As for `COC(=O)C1CCC(C(=O)OC)CC1` (stereo not given), the outcome in [18] was inactive.
Same read-out and setting: as for `CC(C)(C)c1ccc(OC2CCCCC2O)cc1` (stereo not given), the entry is “inactive”.
For the compound `O=S(=O)(O)c1ccc2ccccc2c1`, the result in test [18] was inactive.
In the case of `O=C(C=Cc1ccccc1)OCC=Cc1ccccc1`, in [18], the compound was called inactive.
The same measure, in the same setting: as for `CCCCCCS`, the entry is “inactive”.
Take `FC(F)(F)C(F)(F)C(F)(F)C(F)(F)C(F)(F)C(F)(F)CC1CO1` (stereo not given): the result in [1], in [2], in [3], in test [4], in [5] and in test [6] was inactive. In addition, the outcome in test [7], in test [8], in test [9], in test [10], in [11] and in [12] was inactive. The result in [13], in test [14], in test [15], in [16] and in test [17] was inactive.
Consider `FC(F)(F)C(F)(F)C(F)(F)C(F)(F)C(F)(F)C(F)(F)C(F)(F)I`, for which the result in test [1], in [2], in [3], in [4], in test [5] and in test [6] was inactive. Besides, the result in test [7], in [9], in [10], in [11], in test [12] and in test [14] was inactive. Besides, the outcome in test [15] and in test [16] was inactive.
As to `FC1CC(F)(F)C(F)(F)C1(F)F` (stereo not given), the outcome in test [1], in test [2], in [3], in [4], in [5] and in test [6] was inactive. Moreover, the result in test [7], in test [8], in test [9], in [10], in [11] and in test [12] was inactive. Besides, the outcome in test [14], in [15] and in test [17] was inactive.
On to `CC/C=C\CCOC(C)=O`, for which the call in [18] was inactive.
In the case of `CC(Cc1ccc(O)c(O)c1)C(C)Cc1ccc(O)c(O)c1` (stereo not given), in [18], the result was inactive.
